Data published in the supplement of paper PMC10338343.
± gives the standard deviation.

test system: MILI (PIWIL2) piRISC loaded with piRNA #1 (26 nt); experiment: pre-steady-state target cleavage rate (min^-1); guide: piRNA #1 5'p-UGAGGUAGUAGGUUGUAUAGUAUCCA; MIWI and MILI are mouse PIWI proteins and EfPiwi is from a freshwater sponge; tags in brackets are library labels; higher = faster piRNA-guided slicing of the target; details: auxiliary factor: 500 nM mouse GTSF1
Method in brief: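 Active affinity-purified piRISC carrying one synthetic guide (1 nM) was mixed with a transcribed, DNA-blocked target RNA library […] in HEPES–potassium acetate buffer at 33 °C for 0–8 or 0–960 min, with or without 500 nM GTSF1 partner protein. Uncleaved targets were then sequenced and normalised to depth and to weakly complementary targets. Three trials were pooled, and k3 was capped at 0.0001 min^-1. A burst-and-steady-state fit was applied to obtain the pre-steady-state cleavage rate.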
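Further: 1 nM active piRISC with 0.1 nM target library at 33 °C single turnover.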

First: GGAGAGGUUAGUAUACAACCUACUACCUCA
Second: GGAGACCAUAGUAUACUACCUACUACCUCA
The “pre-steady-state target cleavage rate” value of the first is lower: 0.0314 ± 0.0096 for the first, 0.131 ± 0.013 for the second.

Going from GGAGACCUAUGAUAUGAACCUACCUACCUCA to GGAGACCUUUCUAUACAACGUACUACCUCA, the “pre-steady-state target cleavage rate” value rises from under 0.0001 to 0.013 ± 0.003.

GGAGACCUAUCAAUACAACCUUCUACCUCA and GGAGACCUAUGUAUAGAACCUACUACCUGA are within error of each other in “pre-steady-state target cleavage rate” value: 0.00474 ± 0.0027 for the first, 0.00583 ± 0.0025 for the second.

Going from GGAGACCUAUGAAUACAACCUAAUACCUCA to GGAGACCUUACUAUACAACCUACGUACCUCA, the “pre-steady-state target cleavage rate” value rises from 0.00363 ± 0.0026 to 0.0918 ± 0.0092.

Compared with GGAGAGGAUUCUAUACAUCCUACUACCUCA, GGAGACCUAUGAUAUGAACGCUACUACCUCA is lower in “pre-steady-state target cleavage rate” value: 0.263 ± 0.013 for the first, under 0.0001 for the second.

First: GGAGACCUAUCUAUACAACCUACUGACCUCA
Second: GGAGACCUUACUAUACAACCUACUAGCUGA
The “pre-steady-state target cleavage rate” value of the first is higher: 0.066 ± 0.012 for the first, 0.00949 ± 0.0037 for the second.

Compared with “GGAGACCUAUGAUAUGUACCUACUUGGAGA [g7:g13:cont:t1A]”, GGAGACCUUACUAUACUACCUUCUACCUCA is higher in “pre-steady-state target cleavage rate” value: under 0.0001 for the first, 0.0109 ± 0.0029 for the second.

Going from GGAGACCUUACUAUACAACCGUACUACCUCA to GGAGACCUAACUAUACAACCUACUCACCUCA, the “pre-steady-state target cleavage rate” value rises from 0.00868 ± 0.0053 to 0.147 ± 0.032.

Going from GGAGACCAUACUAUUGUACCUACUACCUCA to GGAGACCUAACUUUACAACCUACUAGCUCA, the “pre-steady-state target cleavage rate” value falls from 0.0647 ± 0.009 to 0.0363 ± 0.017.

Compared with GGAGACCAUACAAUAGAACCUACUACCUCA, GGAGACCUAACUAUAGAACCUACUACCUCA is lower in “pre-steady-state target cleavage rate” value: 0.179 ± 0.02 for the first, 0.131 ± 0.021 for the second.

Going from GGAGUGGAUACUAUACCAACCUACUACCUCA to GGAGACCUAACUAUACUUGCUACUACCUCA, the “pre-steady-state target cleavage rate” value falls from 0.0424 ± 0.0067 to 0.0149 ± 0.0044.

GGAGACCUAUCUAUACAAGCUUCUACCUCA and GGAGACCUAACUAAACAACCUACUACGUCA are within error of each other in “pre-steady-state target cleavage rate” value: 0.0321 ± 0.0061 for the first, 0.0404 ± 0.019 for the second.

First: GGAGACCUAUGUUUACAAGCUACUACCUCA
Second: GGAGACCUAACUAUACUACCUUCUACCUCA
The “pre-steady-state target cleavage rate” value of the first is higher: 0.0793 ± 0.017 for the first, 0.00544 ± 0.0042 for the second.

Compared with GGAGACCUAACUAUAGCAACCUACUACCUCA, GGAGACCUAUGUAUACAACCUACUACCAGA is lower in “pre-steady-state target cleavage rate” value: 0.0973 ± 0.023 for the first, 0.055 ± 0.009 for the second.

Compared with GGAGACCAUACUAUACUUGCUACUACCUCA, GGAGACCUAUGAUAAGAACCUACUUCCUCA is lower in “pre-steady-state target cleavage rate” value: 0.0454 ± 0.0044 for the first, under 0.0001 for the second.

Going from GGAGACCUUAGUAUACAACCUACAACCUCA to GGAGUGGAUACUAAUGAACCUACUACCUCA, the “pre-steady-state target cleavage rate” value falls from 0.0865 ± 0.013 to 0.0477 ± 0.0065.

First: GGAGACCUAUCUAUACAUCCUACUUCCUCA
Second: GGAGACCUUACAAUACAACCUUCUACCUCA
The “pre-steady-state target cleavage rate” value of the first is higher: 0.107 ± 0.019 for the first, 0.00687 ± 0.0029 for the second.

Compared with GGAGACCAUACUAAACAACCUACUACGUCA, GGAGACCUAACUAUACAACCUACGUACCUCA is lower in “pre-steady-state target cleavage rate” value: 0.0881 ± 0.014 for the first, 0.0356 ± 0.015 for the second.

Going from GGAGACGAUACUAUACUUGCUACUACCUCA to GGAGACCUAUCAAUUCAACCUACUACCUCA, the “pre-steady-state target cleavage rate” value falls from 0.0658 ± 0.0062 to 0.00721 ± 0.0029.

GGAGACCUUACUAUAGAACGUACUACCUCA and GGAGACCUUAGUAUACAACGUACUACCUCA are within error of each other in “pre-steady-state target cleavage rate” value: 0.0109 ± 0.0021 for the first, 0.0124 ± 0.0037 for the second.
